Values joined by “and” are separate entries in the source; they are usually repeats but may differ in a detail not shown here. Equal entries are not always repeated. Unmarked numbers belong to inactive results. Inconclusive results are not listed. Where a call stands in place of a potency, no number is given. Active and inactive are the calls of the source. Unless noted, calls follow the shape of the dose curve; as a rule, active = well fitted curve in the direction sought with a large enough effect; inconclusive = small, poorly fitted or top-dose-only effect, or another doubt; inactive = no such curve, though single readings can be large; an effect the other way counts as inactive or inconclusive.
test system: not listed separately; assay: qHTS for Activators of Parkin Expression: LOPAC Validation Assay (FLuc Reporter) (AID 720573); settings: Cell line, PRKN promoter firefly luciferase reporter, vehicle wells = 0, positive control = 100%; series mostly up to 46.1 µM
In short: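 FLuc signal from Parkin-promoter coincidence reporter neuronal cells, normalized to DMSO and positive control (100%). Cells (1,500/well) pre-incubated 24 h, then exposed to LOPAC compounds in 7-point dose response for 24 h at 37 C, 5% CO2.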

SMILES	outcome
Cc1c(C(=O)c2cccc3ccccc23)c2cccc3c2n1[C@H](CN1CCOCC1)CO3	inactive
NC(=O)CN1CC(O)CC1=O (stereo not drawn)	inactive
C#CCOC(=O)C1=CCCN(C)C1	inactive
CC(=O)NCCc1c[nH]c2ccccc12	inactive
CCCCc1ccc(C(=O)O)nc1	inactive
O=C(N[C@H]1CN2CCC1CC2)c1ccc(Cl)cc1	inactive
CC(C)NC(C)Cc1ccc(I)cc1 (stereo not drawn)	inactive
CC[C@@H](C(N)=O)N1CCCC1=O	inactive
CC[C@@]1(O)C(=O)OCc2c1cc1n(c2=O)Cc2cc3ccccc3nc2-1	inactive
O=C(O)CC[N+](=O)[O-]	inactive
CCCN(CCC)[C@@H]1CCc2ccc(O)cc2C1	inactive
C[C@@H](N)Cc1cnc[nH]1	inactive
c1ccc2sc(C3(N4CCCCC4)CCCCC3)cc2c1	inactive
COC(=O)[C@@H](N)CCCN=C(N)N[N+](=O)[O-]	inactive
c1ccc(C2(c3ccccc3)CC2C2=NCCN2)cc1 (stereo not drawn)	inactive
O=C1CCCN1CC#CCN1CCCC1	inactive
CC1=NN=C(c2ccc(N)cc2)c2cc3c(cc2C1)OCO3	inactive
c1ccc(CCCN2CCN(CCOC(c3ccccc3)c3ccccc3)CC2)cc1	inactive
C[C@@H]1O[C@H](C[N+](C)(C)C)C[C@H]1O	inactive
S=C(NC1CCCCC1)N1CCC(c2cnc[nH]2)CC1	inactive
NC(CP(=O)(O)O)C(=O)O (stereo not drawn)	inactive
Oc1ccc2c3c1O[C@H]1c4[nH]c5c(c4C[C@@]4(O)[C@@H](C2)N(CC2CC2)CC[C@]314)C[C@@]1(O)[C@H]2Cc3ccc(O)c4c3[C@@]1(CCN2CC1CC1)[C@H]5O4	inactive
NCCc1c[nH]c2ccccc12	inactive
COc1cc(C(O)CN)ccc1O (stereo not drawn)	inactive
C/C=C(/C)C(=O)O[C@H]1C(C)=C2[C@H]([C@@H]1OC(=O)CCCCCCC)[C@@](C)(OC(C)=O)C[C@H](OC(=O)CCC)[C@@]1(O)[C@H]2OC(=O)[C@@]1(C)O	inactive
NC1CC1c1ccccc1 (stereo not drawn)	inactive
CCCN1CCC[C@H](c2cccc(O)c2)C1	inactive
NC(N)=NOCCC(N)C(=O)O (stereo not drawn)	inactive
COc1ccc2c(c[n+](C)c3c4cc5c(cc4ccc23)OCO5)c1OC	inactive

test system: not listed separately; assay: qHTS assay for small molecule agonists of the antioxidant response element (ARE) signaling pathway measured by Nrf2-dependant transcriptional activity (AID 720636; active = well fitted curve in the direction sought with a large enough effect in the repeat runs; an effect the other way counts as inactive or inconclusive); settings: ARE-luc HepG2, Nrf2 luciferase reporter, 16 h; series mostly up to 92.4 µM
In short: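 ARE-luc HepG2 cells carrying an Nrf2-responsive luciferase reporter, in medium with 1% dialyzed FBS, exposed to compound for 16 hr at 37 C, 5% CO2. Luminescence read 30 min after ONE-Glo addition.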

SMILES	Potency
CCCCCC[C@H]1C(=O)O[C@H](C)[C@H](NC(=O)c2cccc(NC=O)c2O)C(=O)O[C@@H](C)[C@@H]1OC(=O)CC(C)C	inactive
CCCCCCCCCCCCCCCC[N+](C)(C)C	inactive
CN(C)[C@@H]1C(=O)C(C(N)=O)=C(O)[C@@]2(O)C(=O)C3=C(O)c4c(O)cccc4[C@@](C)(O)[C@H]3[C@H](O)[C@@H]12	inactive
CN(C)NC(=O)CCC(=O)O	inactive
CC(C)(O)C(=O)Nc1ccc([N+](=O)[O-])c(C(F)(F)F)c1	inactive

test system: not listed separately; assay: qHTS assay for small molecule antagonists of the retinoid-related orphan receptor gamma (ROR-gamma) signaling pathway - cell viability counter screen (AID 720652; active = well fitted curve in the direction sought with a large enough effect in the repeat runs; an effect the other way counts as inactive or inconclusive;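 also: CHO reporter cells with doxycycline-induced ROR-gamma expression; compound exposure lasted 16 hr before ATP read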); settings: RORgamma reporter cell line viability counter screen; series mostly up to 92.2 µM
In short: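 ATP-based viability readout in the ROR-gamma reporter CHO cells after 16 hr compound exposure under doxycycline induction.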

SMILES	Potency
CN(C)[C@@H]1C(=O)C(C(N)=O)=C(O)[C@@]2(O)C(=O)C3=C(O)c4c(O)cccc4[C@@](C)(O)[C@H]3[C@H](O)[C@@H]12	inactive
CN(C)NC(=O)CCC(=O)O	inactive
CC(C)(O)C(=O)Nc1ccc([N+](=O)[O-])c(C(F)(F)F)c1	inactive

test system: not listed separately; assay: qHTS assay for small molecule agonists of the antioxidant response element (ARE) signaling pathway measured by Nrf2-dependant transcriptional activity - cell viability counter screen (AID 720653; active = well fitted curve in the direction sought with a large enough effect in the repeat runs; an effect the other way counts as inactive or inconclusive); settings: ARE-bla HepG2 viability, CellTiter-Glo ATP luminescence, 16 h; max response: hits give low values
In short: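 ARE-bla HepG2 cells treated with compounds for 16 h at 37C; this counter screen measures viability as intracellular ATP by CellTiter-Glo luminescence after 30 min at room temperature.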

SMILES	max response
CCCCCC[C@H]1C(=O)O[C@H](C)[C@H](NC(=O)c2cccc(NC=O)c2O)C(=O)O[C@@H](C)[C@@H]1OC(=O)CC(C)C	-26.8%
CCCCCCCCCCCCCCCC[N+](C)(C)C	-27.3% and -1.44%
CCCCCCCCc1ccc(O)cc1	-0.124% and 0.446%
CN(C)[C@@H]1C(=O)C(C(N)=O)=C(O)[C@@]2(O)C(=O)C3=C(O)c4c(O)cccc4[C@@](C)(O)[C@H]3[C@H](O)[C@@H]12	-0.377% and -4.28% and 10.9%
CN(C)NC(=O)CCC(=O)O	-0.912% and -0.667%
CC(C)(O)C(=O)Nc1ccc([N+](=O)[O-])c(C(F)(F)F)c1	-5.91%

molecular target: Hexokinase-4 (Homo sapiens) + Glucokinase regulatory protein (Homo sapiens) (UniProt P35557+Q14397); assay: qHTS assay for inhibitors of recombinant human GCK-GKRP interaction: Diaphorase-coupled assay (AID 743205); settings: G6PDH/diaphorase resorufin fluorescence; series mostly up to 57.5 µM
Sequence (P35557 whole entry, looked up): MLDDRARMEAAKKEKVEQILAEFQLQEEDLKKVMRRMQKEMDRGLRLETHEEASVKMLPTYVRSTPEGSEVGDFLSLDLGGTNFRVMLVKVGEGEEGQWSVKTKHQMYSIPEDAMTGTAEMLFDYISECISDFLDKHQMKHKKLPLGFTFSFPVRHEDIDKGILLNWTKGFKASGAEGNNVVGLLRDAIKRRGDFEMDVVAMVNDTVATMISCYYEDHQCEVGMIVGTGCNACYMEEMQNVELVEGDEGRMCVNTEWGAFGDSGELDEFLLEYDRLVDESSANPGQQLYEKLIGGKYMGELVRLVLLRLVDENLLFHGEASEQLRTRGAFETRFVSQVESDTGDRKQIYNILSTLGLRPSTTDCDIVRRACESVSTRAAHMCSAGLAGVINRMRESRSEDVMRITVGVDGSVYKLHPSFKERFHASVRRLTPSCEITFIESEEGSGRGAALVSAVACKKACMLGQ
Sequence (Q14397 whole entry, looked up): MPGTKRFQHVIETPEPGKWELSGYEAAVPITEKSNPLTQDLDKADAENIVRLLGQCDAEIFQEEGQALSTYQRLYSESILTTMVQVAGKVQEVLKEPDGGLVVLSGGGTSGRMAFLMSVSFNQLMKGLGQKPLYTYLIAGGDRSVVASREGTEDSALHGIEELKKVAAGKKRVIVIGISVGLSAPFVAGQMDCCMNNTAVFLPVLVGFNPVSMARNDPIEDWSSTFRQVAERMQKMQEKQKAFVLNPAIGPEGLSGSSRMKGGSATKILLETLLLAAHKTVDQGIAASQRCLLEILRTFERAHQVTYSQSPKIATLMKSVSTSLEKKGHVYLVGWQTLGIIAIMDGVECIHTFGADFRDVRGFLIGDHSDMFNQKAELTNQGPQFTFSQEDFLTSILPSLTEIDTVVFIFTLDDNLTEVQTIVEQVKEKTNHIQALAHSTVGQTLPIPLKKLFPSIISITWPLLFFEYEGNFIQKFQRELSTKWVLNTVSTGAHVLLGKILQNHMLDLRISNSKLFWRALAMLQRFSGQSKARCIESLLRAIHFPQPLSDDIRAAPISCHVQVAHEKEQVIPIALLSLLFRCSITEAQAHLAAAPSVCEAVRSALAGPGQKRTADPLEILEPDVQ
In short: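 A kinetic fluorescence read (Ex 525/Em 590 nm, every minute for 30 minutes) tracked resorufin from a G6PDH-diaphorase coupled GCK reaction. It contained 10 nM GST-GCK, 10 nM FLAG-GKRP, 5 mM glucose, 0.4 mM ATP in Hepes pH 7.6. Normalized to with/without-enzyme DMSO controls.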

SMILES	outcome
Cc1c(C(=O)c2cccc3ccccc23)c2cccc3c2n1[C@H](CN1CCOCC1)CO3	inactive
NC(=O)CN1CC(O)CC1=O (stereo not drawn)	inactive
C#CCOC(=O)C1=CCCN(C)C1	inactive
C[C@]12N[C@H](Cc3ccccc31)c1ccccc12	inactive
CC(=O)NCCc1c[nH]c2ccccc12	inactive
CCCCc1ccc(C(=O)O)nc1	inactive
O=C(N[C@H]1CN2CCC1CC2)c1ccc(Cl)cc1	inactive
CC(C)NC(C)Cc1ccc(I)cc1 (stereo not drawn)	inactive
CC[C@@H](C(N)=O)N1CCCC1=O	inactive
CC[C@@]1(O)C(=O)OCc2c1cc1n(c2=O)Cc2cc3ccccc3nc2-1	inactive
O=C(O)CC[N+](=O)[O-]	inactive
CCCN(CCC)[C@@H]1CCc2ccc(O)cc2C1	inactive
C[C@@H](N)Cc1cnc[nH]1	inactive
c1ccc2sc(C3(N4CCCCC4)CCCCC3)cc2c1	inactive
COC(=O)[C@@H](N)CCCN=C(N)N[N+](=O)[O-]	inactive
c1ccc(C2(c3ccccc3)CC2C2=NCCN2)cc1 (stereo not drawn)	inactive
O=C1CCCN1CC#CCN1CCCC1	inactive
CC1=NN=C(c2ccc(N)cc2)c2cc3c(cc2C1)OCO3	inactive
c1ccc(CCCN2CCN(CCOC(c3ccccc3)c3ccccc3)CC2)cc1	inactive
C[C@@H]1O[C@H](C[N+](C)(C)C)C[C@H]1O	inactive
S=C(NC1CCCCC1)N1CCC(c2cnc[nH]2)CC1	inactive
NC(CP(=O)(O)O)C(=O)O (stereo not drawn)	inactive
Oc1ccc2c3c1O[C@H]1c4[nH]c5c(c4C[C@@]4(O)[C@@H](C2)N(CC2CC2)CC[C@]314)C[C@@]1(O)[C@H]2Cc3ccc(O)c4c3[C@@]1(CCN2CC1CC1)[C@H]5O4	inactive
NCCc1c[nH]c2ccccc12	inactive
COc1cc(C(O)CN)ccc1O (stereo not drawn)	inactive
C/C=C(/C)C(=O)O[C@H]1C(C)=C2[C@H]([C@@H]1OC(=O)CCCCCCC)[C@@](C)(OC(C)=O)C[C@H](OC(=O)CCC)[C@@]1(O)[C@H]2OC(=O)[C@@]1(C)O	inactive
NC1CC1c1ccccc1 (stereo not drawn)	inactive
CCCN1CCC[C@H](c2cccc(O)c2)C1	inactive
NC(N)=NOCCC(N)C(=O)O (stereo not drawn)	inactive
COc1ccc2c(c[n+](C)c3c4cc5c(cc4ccc23)OCO5)c1OC	inactive

From PubChem BioAssay (NCATS)
